Assay results as given in PubChem BioAssay AID1159580 (chemical genetic matrix, 2015).
Where “and” joins values, the source holds several entries; their conditions need not be identical. Equal values may be shown once. Screen size: about 5,500 compounds; about 2,000 (36%) were called active. Another 18% or so got no clear call; they are omitted. Cut-off read from the data, not from the text of the source: active = normalized growth mostly below about 0.91 (no sharp cut-off); inconclusive = no clear call, values can overlap the other calls; inactive = mostly above about 0.92. This is one part of the list.

Test: chemical genetic growth profiling, strain panel (AID 1159580);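 note: tested at 20 µM; growth read once vehicle control cultures reached saturation at 30 °C; 1 = growth at the plate median or of vehicle wells; lower values mean less growth of the strain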
Settings: S. cerevisiae deletion strains, growth OD

Measured: normalized growth

O=C(O)c1cc(O)c2c(c1)[C@@H]([C@H]1c3cc(C(=O)O)cc(O)c3C(=O)c3c(O[C@H]4O[C@H](CO)[C@@H](O)[C@H](O)[C@H]4O)cccc31)c1cccc(O[C@H]3O[C@H](CO)[C@@H](O)[C@H](O)[C@H]3O)c1C2=O
active: locus YDR195W, strain ref2 1.17 [resistant] | locus YEL037C, strain rad23, active compounds read low 1.09 [resistant] | locus YJL095W, strain BCK1 (second series), active compounds read low 1.12 [resistant] | locus YLR357W, strain rsc2, active compounds read low 1.28 [resistant] | locus YOR070C, strain gyp1, active compounds read low 1.08 [resistant] | locus YOR080W, strain dia2, active compounds read low 1.13 [resistant]
inactive: locus YAL013W, strain DEP1, active compounds read low 1.02 | locus YAL021C, strain ccr4, active compounds read low 0.983 | locus YAL026C, strain drs2, active compounds read low 1.01 | locus YAL030W, strain snc1, active compounds read low 1.02 | locus YBL061C, strain skt5, active compounds read low 1.01 | locus YBR009C, strain hhf1, active compounds read low 1.04 | locus YBR021W, strain FUR4, active compounds read low 1.02 | locus YBR023C, strain chs3, active compounds read low 1.02 | locus YBR171W, strain sec66, active compounds read low 1.02 | locus YBR229C, strain ROT2, active compounds read low 1.01 | locus YBR231C, strain swc5, active compounds read low 1.02 | locus YBR279W, strain paf1, active compounds read low 1.01 | locus YCL011C, strain gbp2, active compounds read low 1.02 | locus YCL016C, strain dcc1, active compounds read low 1.02 | locus YCL029C, strain bik1, active compounds read low 1 | locus YCL061C, strain MRC1, active compounds read low 0.987 | locus YCL069W, strain vba3, active compounds read low 1.01 | locus YCR088W, strain abp1, active compounds read low 1.02 | locus YDL005C, strain med2, active compounds read low 1 | locus YDL035C, strain GPR1, active compounds read low 1.02 | locus YDL040C, strain nat1, active compounds read low 1.04 | locus YDL074C, strain BRE1, active compounds read low 1.04 | locus YDL101C, strain DUN1, active compounds read low 1.01 | locus YDL134C, strain PPH21, active compounds read low 1.01 | locus YDL185W, strain tfp1, active compounds read low 1.01 | locus YDL192W, strain arf1, active compounds read low 0.995 | locus YDR001C, strain nth1, active compounds read low 1.04 | locus YDR069C, strain doa4, active compounds read low 1.01 | locus YDR101C, strain arx1, active compounds read low 0.98 | locus YDR137W, strain rgp1, active compounds read low 0.953 | locus YDR150W, strain NUM1, active compounds read low 1.02 | locus YDR159W, strain sac3, active compounds read low 1.02 | locus YDR162C, strain NBP2, active compounds read low 1.02 | locus YDR297W, strain sur2, active compounds read low 1.02 | locus YDR318W, strain mcm21, active compounds read low 1.01 | locus YDR334W, strain swr1, active compounds read low 1.05 | locus YDR335W, strain msn5, active compounds read low 1.02 | locus YDR388W, active compounds read low 1 | locus YDR392W, strain spt3, active compounds read low 0.93 | locus YDR502C, strain sam2, active compounds read low 0.995 | locus YEL003W, strain gim4, active compounds read low 1.02 | locus YEL061C, strain CIN8 (second series), active compounds read low 1.05 | locus YEL061C, strain CIN8, active compounds read low 1.01 | locus YER015W, strain faa2, active compounds read low 1.01 | locus YER016W, strain bim1, active compounds read low 1.02 | locus YER110C, active compounds read low 1 | locus YER155C, strain BEM2 (second series), active compounds read low 1.01 | locus YER155C, strain BEM2, active compounds read low 1.01 | locus YER167W, strain BCK2, active compounds read low 1.01 | locus YFR010W, strain ubp6, active compounds read low 1.02 | locus YGL078C, strain dbp3, active compounds read low 0.993 | locus YGL086W, strain mad1, active compounds read low 1 | locus YGL167C, strain pmr1, active compounds read low 1.03 | locus YGL173C, strain kem1, active compounds read low 1.02 | locus YGL227W, strain vid30, active compounds read low 1.05 | locus YGL240W, strain doc1, active compounds read low 0.989 | locus YGL248W, strain PDE1, active compounds read low 1.02 | locus YGL253W, strain hxk2, active compounds read low 1.02 | locus YGR135W, strain pre9, active compounds read low 1.01 | locus YGR252W, strain gcn5, active compounds read low 0.949 | locus YHR013C, strain ard1, active compounds read low 1.06 | locus YHR027C, strain rpn1, active compounds read low 1.05 | locus YHR030C, strain SLT2, active compounds read low 1.01 and 0.986 | locus YHR079C, strain IRE1 (second series), active compounds read low 1 | locus YHR079C, strain IRE1, active compounds read low 0.981 | locus YHR094C, strain hxt1, active compounds read low 0.999 | locus YHR129C, strain ARP1, active compounds read low 1.01 | locus YHR142W, strain chs7, active compounds read low 1.09 | locus YHR200W, strain rpn10, active compounds read low 0.991 | locus YIL066C, strain RNR3, active compounds read low 1.02 | locus YIL073C, strain SPO22, active compounds read low 1.06 | locus YIL125W, strain kgd1, active compounds read low 1 | locus YIR030C, strain dcg1, active compounds read low 0.999 | locus YJL092W, strain hpr5, active compounds read low 1.01 | locus YJL095W, strain BCK1, active compounds read low 1.03 and 0.978 | locus YJL129C, strain trk1, active compounds read low 1.04 | locus YJL134W, strain LCB3, active compounds read low 1.02 | locus YJL154C, strain vps35, active compounds read low 1.02 | locus YJL164C, strain tpk1, active compounds read low 1 | locus YJL166W, strain qcr8, active compounds read low 0.958 | locus YJL168C, strain set2, active compounds read low 1.02 | locus YJL187C, strain SWE1 (second series), active compounds read low 1.02 | locus YJL187C, strain SWE1, active compounds read low 1.01 | locus YJR043C, strain POL32, active compounds read low 1 | locus YJR066W, strain TOR1, active compounds read low 0.934 | locus YKL009W, strain mrt4, active compounds read low 1.11 | locus YKL068W, active compounds read low 1.01 | locus YKL085W, strain MDH1 (second series), active compounds read low 1.03 | locus YKL085W, strain MDH1, active compounds read low 1.03 | locus YKL160W, strain elf1, active compounds read low 0.993 | locus YKR001C, strain vps1, active compounds read low 1.02 | locus YKR026C, strain gcn3, active compounds read low 1.02 | locus YLL001W, strain dnm1, active compounds read low 1.02 | locus YLL026W, active compounds read low 1.02 | locus YLL041C, strain sdh2, active compounds read low 1.01 | locus YLR027C, strain aat2, active compounds read low 1.02 | locus YLR039C, strain RIC1, active compounds read low 1.03 | locus YLR058C, strain SHM2, active compounds read low 1.01 | locus YLR102C, strain apc9, active compounds read low 1 | locus YLR113W, strain HOG1, active compounds read low 1.01 | locus YLR221C, strain rsa3, active compounds read low 0.986 | locus YLR258W, strain gsy2, active compounds read low 0.99 | locus YLR262C, strain YPT6 (second series), active compounds read low 0.979 | locus YLR262C, strain YPT6, active compounds read low 1.1 | locus YLR268W, strain sec22, active compounds read low 0.998 | locus YLR320W, strain mms22, active compounds read low 1.03 | locus YLR330W, strain CHS5, active compounds read low 1.01 | locus YLR342W, strain FKS1 (second series), active compounds read low 0.985 | locus YLR342W, strain FKS1, active compounds read low 1.04 | locus YLR370C, strain arc18, active compounds read low 1 | locus YLR371W, strain rom2, active compounds read low 0.999 | locus YLR384C, strain iki3, active compounds read low 1.02 | locus YLR418C, strain cdc73, active compounds read low 0.993 | locus YML016C, strain PPZ1, active compounds read low 1.01 | locus YML032C, strain rad52, active compounds read low 0.998 | locus YML120C, strain ndi1, active compounds read low 1.01 | locus YML124C, strain tub3, active compounds read low 0.997 | locus YMR058W, strain fet3, active compounds read low 1.03 | locus YMR078C, strain ctf18, active compounds read low 1 | locus YMR125W, strain sto1, active compounds read low 1.02 | locus YMR129W, active compounds read low 1.04 | locus YMR205C, strain PFK2, active compounds read low 0.958 | locus YMR223W, strain ubp8, active compounds read low 0.997 | locus YMR231W, strain pep5, active compounds read low 1.01 | locus YMR307W, strain GAS1, active compounds read low 1 | locus YNL067W, strain RPL9B, active compounds read low 1.01 | locus YNL071W, strain lat1, active compounds read low 1.03 | locus YNL128W, strain TEP1, active compounds read low 1.05 | locus YNL153C, strain GIM3, active compounds read low 1 | locus YNL183C, strain NPR1, active compounds read low 0.937 | locus YNL209W, strain ssb2, active compounds read low 1.01 | locus YNL233W, strain BNI4, active compounds read low 1.01 | locus YNL248C, strain rpa49, active compounds read low 1 | locus YNL250W, strain rad50, active compounds read low 1.02 | locus YNL271C, strain bni1, active compounds read low 1 | locus YNL298W, strain CLA4, active compounds read low 0.993 | locus YNL307C, strain MCK1, active compounds read low 1.01 | locus YNL322C, strain KRE1 (second series), active compounds read low 1.02 | locus YNR049C, strain mso1, active compounds read low 1.05 | locus YNR052C, strain pop2, active compounds read low 0.978 | locus YOL006C, strain TOP1, active compounds read low 1.04 | locus YOL012C, strain htz1 0.926 | locus YOL147C, strain pex11, active compounds read low 1 | locus YOR001W, strain rrp6, active compounds read low 1.04 | locus YOR061W, strain CKA2, active compounds read low 1.02 | locus YOR069W, strain VPS5, active compounds read low 1.02 | locus YOR083W, strain WHI5, active compounds read low 0.957 | locus YOR106W, strain vam3, active compounds read low 0.979 | locus YOR136W, strain idh2, active compounds read low 1.01 | locus YOR144C, strain elg1, active compounds read low 1.01 | locus YOR184W, strain ser1, active compounds read low 1.02 | locus YOR231W, strain MKK1, active compounds read low 0.988 | locus YOR265W, strain rbl2, active compounds read low 1.01 | locus YOR270C, strain vph1, active compounds read low 1.05 | locus YOR290C, strain snf2, active compounds read low 0.997 | locus YOR316C, strain cot1, active compounds read low 1 | locus YPL051W, strain arl3, active compounds read low 0.995 | locus YPL055C, strain LGE1, active compounds read low 1.01 | locus YPL078C, strain atp4, active compounds read low 0.979 | locus YPL106C, strain sse1, active compounds read low 0.977 | locus YPL240C, strain hsp82, active compounds read low 0.993 | locus YPL241C, strain CIN2, active compounds read low 1.02 | locus YPL256C, strain CLN2, active compounds read low 1.03 | locus YPR119W, strain clb2, active compounds read low 1 | locus YPR141C, strain kar3, active compounds read low 1 | locus YPR163C, strain tif3, active compounds read low 1.01 | locus YPR167C, strain met16, active compounds read low 0.99 | strain wtn01, active compounds read low 1.01
